Compound activity from PubChem.
Sampled rows, rich in hits. Any-hit rate of the full collection: about 1.7%.
GLP1R cytotox: cytotoxicity counter-screen for GLP-1 receptor inverse agonists; HEK293 cAMP-luciferase reporter cells, luminescence, 24 h; Potency, µM (highest dose often 38.3 µM), for the others: at the top dose activity change, negative = inhibition, most hits filed as inhibitors; 410,000 tested, 0.13% active;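 also: loss of luciferase light is scored as toxicity; potency is read from the fitted curve at half-maximal effect; % is scaled to controls: 0 for no effect and ±100 for the full control effect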
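Luminescence readout: signal drop marks cytotoxicity. Plated cells grew 12 h at 37 °C, 5% CO2, received 23 nL compound for 24 h, then got luciferase reagent, read after 12 min at RT.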
GLP-1R agonist: activates the human GLP-1 receptor. P43220. 380,000 tested, 0.007% active. HEK293 GLP-1R CRE-luciferase, luminescence, 4-6 h; cells express a hypersensitive GLP-1R form. Potency, µM (doses to about 45.6 µM), for inactives: at the highest dose activation, actives largely listed as activators; also: potency is read from the fitted curve at half-maximal effect; % of control where 0% means no effect
Target sequence (P43220 whole entry, looked up): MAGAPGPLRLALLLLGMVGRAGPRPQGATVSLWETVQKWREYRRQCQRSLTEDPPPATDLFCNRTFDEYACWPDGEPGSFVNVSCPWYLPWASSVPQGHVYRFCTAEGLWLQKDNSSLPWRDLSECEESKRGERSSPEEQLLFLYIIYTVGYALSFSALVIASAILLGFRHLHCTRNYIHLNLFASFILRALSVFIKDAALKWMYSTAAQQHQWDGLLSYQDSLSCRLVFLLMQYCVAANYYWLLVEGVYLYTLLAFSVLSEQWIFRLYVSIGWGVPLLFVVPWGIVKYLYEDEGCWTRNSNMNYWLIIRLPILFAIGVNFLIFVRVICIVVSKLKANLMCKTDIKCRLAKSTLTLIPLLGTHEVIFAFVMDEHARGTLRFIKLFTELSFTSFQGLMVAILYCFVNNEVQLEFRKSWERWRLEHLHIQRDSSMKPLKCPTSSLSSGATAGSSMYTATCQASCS
PTHR1 agonist: activates the human parathyroid hormone receptor PTHR1 | Q03431 | HEK293 GP2 PTHR1 cells, GloSensor cAMP luminescence, 1 h | Potency, µM (doses to about 115 µM), for the others: top-dose activation, usual class: activators | 410,000 tested, 0.075% active; also: potency is read from the fitted curve at half-maximal effect; nearly all actives have a fitted effect of over 55% in size
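HEK-293-derived GP2 cells expressing PTHR1 and a GloSensor cAMP reporter, 3,000/well, plated overnight, given luciferin plus IBMX (each 0.5 mM as added) for 1 h at 37 °C, then compound for 1 h at 37 °C. Luminescence was read after 15 min at room temperature.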
mIDH1 inhibitor: inhibitors of human mutant IDH1 R132H | Potency, µM (top dose mostly 76.6 µM), inactives show top-dose activity change, negative = inhibition, usual class: inhibitors | 390,000 tested, 0.093% active | IDH1-R132H enzyme, NADPH consumption, diaphorase/resazurin fluorescence | AID 602179; also: potency is read from the fitted curve at half-maximal effect; % is scaled to controls: 0 for no effect and ±100 for the full control effect; nearly all actives have a fitted effect of over 65% in size
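IDH1-R132H (0.5 ug/mL) preincubated 30 min with compound, then NADPH (0.016 mM) and alpha-KG (2 mM) added; 80 min at RT, pH 7.5. Remaining NADPH coupled via diaphorase/resazurin to fluorescence (540/590 nm); concentration-response curves normalized to no-enzyme control.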
GLP-1R inv ag: acts as inverse agonist at human GLP-1 receptor. P43220. HEK293 GLP-1R CRE-luciferase, luminescence, 24 h; GLP-1R form is constitutively active. AID 624417. Potency, µM (highest dose often 38.3 µM), without a hit: top-dose activity change, negative = inhibition, usual class: inhibitors. 410,000 tested, 1.6% active; also: potency is read from the fitted curve at half-maximal effect; % is scaled to controls: 0 for no effect and ±100 for the full control effect; nearly all actives have a fitted effect of over 55% in size
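Readout was luciferase luminescence, measured 12 min after detection reagent at room temperature. Beforehand, GLP-1R reporter HEK293 cells had sat 12 h, then received compounds for 24 hr at 37 deg C.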
LDHA block: blocks human lactate dehydrogenase A; AID 1347041; 480,000 tested, 0.15% active; purified LDHA, NADH/diaphorase-resazurin fluorescence; stronger effect = lower value; activity change, % (values are at about 110 or 230 µM); in the data active = activity change below about -30%; inconclusive = mostly about -25% to -30%;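 also: plate controls were DMSO wells for no effect and wells without enzyme for full effect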
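Enzyme activity of human lactate dehydrogenase 5 (2 nM; 0.06 mM NADH, 0.2 mM pyruvate, 5 min, RT) is measured via a resazurin/diaphorase fluorescence readout of residual NADH.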
The depositor's hits bear a star; i = inactive; ? = inconclusive; / = not tested or not shown; [ ] = another dose, or the depositor's remark. Unless noted, calls follow the shape of the dose curve; as a rule, active = well fitted curve in the direction sought with a large enough effect; inconclusive = small, poorly fitted or top-dose-only effect, or another doubt; inactive = no such curve, though single readings can be large; an effect the other way counts as inactive or inconclusive.

SMILES | GLP1R cytotox | GLP-1R agonist | PTHR1 agonist | mIDH1 inhibitor | GLP-1R inv ag | LDHA block
C/C(Cl)=C\Cn1c(O)c(N=NC(N)=S)c2cc(Br)ccc21 | -26% | 22% | -8% | -7% | 8.9µM* | -11
CC1CCCc2sc3nc(SCC(=O)c4ccc(Cl)cc4)nc(N)c3c21 (stereo unspecified) | / | / | / | / | / | 11
CCCCCCC(O)(c1ccccc1)C(CN1CCOCC1)c1ccccc1 (stereo unspecified) | ? | -1% | -5% | 5% | 3.5µM* | 1
COc1cccc(-c2noc(NCCc3ccc(Cl)cc3)n2)c1OC | / | / | / | / | / | -21
O=C(CN1CCN(c2nc(-c3cccs3)nc3scc(-c4ccccc4)c23)CC1)N1CCCC1 | / | / | / | / | / | -4
CC(C)OCCCNC(=S)N1CCC(C(=O)c2ccc(Cl)cc2)CC1 | -3% | -2% | -19% | 3% | ? | 1
CN1CCCC(CC2Oc3ccccc3Sc3ccccc32)C1 (stereo unspecified) | ? | -3% | i | 8% | 5.6µM* | -11
CC(C)c1cnc2c(c1SCCN1CCOCC1)c(=O)n(C)c(=O)n2C | / | / | / | / | / | 1
COc1ccc(C)cc1NC(=O)c1ccccc1NS(=O)(=O)c1ccc(Cl)s1 | -23% | -3% | -49% | -9% | 4µM* | 1
CCn1c(C(=O)NCc2ccccc2C)cc2oc3ccccc3c21 | 1% | / | i | / | 5µM* | -4
COc1cccc(C2=C(C(C)=O)Sc3nncn3N2C(C)=O)c1 | -2% | / | i | ? | -16% | -17
CC[C@H](C)[C@@H](NC(=O)O[C@@H]1C(=O)c2cc(Br)ccc2O[C@H]1c1cccc(OC)c1)C(=O)OC | 1% | -2% | -20% | 2% | ? | -3
O=C(Nc1ncccn1)c1ccc(Cl)c([N+](=O)[O-])c1 | -12% | -5% | 50µM* | -2% | ? | 0
Cc1ccc(S(=O)(=O)N(CC(=O)Nc2cccnc2)c2cc(Cl)ccc2C)cc1 | -26% | / | -17% | ? | 10µM* | -5
O=C(O)c1ccc(-c2nc(-c3ccc(Cl)cc3Cl)cs2)cc1 | 6% | 0% | i | 0% | 66% | 0
O=c1[nH]c(=O)n(Cc2ccco2)c2c1C(C(F)(F)F)(C(F)(F)F)N=C(c1ccccc1)N2 | / | / | / | / | / | -12
CCN(Cc1ccccc1)c1ccc(/C=N/N=C(N)N)cc1 | -25% | -18% | -37% | -2% | 10µM* | -7
Cc1cc(N/N=C/c2cccc(F)c2)nc(NCc2ccccc2)n1 | ? | -1% | -14% | 5% | ? | 4
CCc1cccc(NC(c2nnc(-c3ccccc3)o2)c2ccc(F)cc2Cl)c1 (stereo unspecified) | 2% | / | i | -15% | 6.3µM* | 3
O=C(Nc1nnc(C2CCCCC2)s1)c1ccc2ccccc2n1 | / | / | / | / | / | -1
Cc1ccc(Cc2c(-c3cccc(Cl)c3)nc3cc(C)c(Br)c(C)n23)cc1 | 6% | 1% | -4% | / | 3.2µM* | -6
C=C(Br)Cn1c(CC)nc2ccccc21 | 22% | 9% | i | -2% | ? | -3
O=C(Cc1cccc2ccccc12)NCC(=O)N1CCN(Cc2cccc(C(F)(F)F)c2)CC1 | -3% | 2% | -50% | -1% | 10µM* | 3
Cc1ccc2occ(CC(=O)N(Cc3ccc(Cl)cc3)C3CCS(=O)(=O)C3)c2c1 (stereo unspecified) | -7% | / | -8% | 2% | 11µM* | 4
CC(CC(=O)Nc1ccc(F)cc1F)n1ccnc1 (stereo unspecified) | / | / | / | / | / | -9
SMILES | GLP1R cytotox | GLP-1R agonist | PTHR1 agonist | mIDH1 inhibitor | GLP-1R inv ag | LDHA block
O=C(O)c1ccc(S(=O)(=O)/N=C2\C=C(Nc3ccccc3F)C(=O)c3ccccc32)cc1 | ? | -9% | -37% | 26% | ? | 50
COc1ccc(C2Nc3ccccc3C(=O)N2Cc2ccco2)cc1COc1ccc(N)cc1 (stereo unspecified) | / | / | / | / | / | 9
COc1ccc(-c2cc(C(=O)O)c3cc(Br)ccc3n2)cc1OC | / | / | / | / | / | 8
CN1CCC(n2[nH]c(-c3ccccc3)c(Cc3ccccc3)c2=O)CC1 | -19% | 6% | -6% | 13% | 11µM* | -1
O=Cc1cccc2c1OCCO2 | / | / | / | / | / | 6
CC(=O)c1cccc(N(C(=O)c2ccco2)C(C(=O)NC2CCCC2)c2cccs2)c1 (stereo unspecified) | -5% | 6% | -6% | 0% | ? | -6
O/N=C(/c1ccc(Cl)cc1)C1CC1c1ccccc1 (stereo unspecified) | 2% | ? | -4% | 2% | ? | 4
CCn1c(=O)c2ccccc2n(Cc2cccc([N+](=O)[O-])c2)c1=O | 23% | 13% | -14% | -8% | 39% | -35*
O=C(c1ccccc1Br)N(Cc1ccccc1)c1ccccc1 | 3% | 15% | -19% | -2% | 8.9µM* | -4
CNCCCC1Sc2ccccc2Oc2ccccc21 (stereo unspecified) | ? | 0% | i | 4% | 5µM* | -17
CC(C)Cn1c(N)c(C(=O)COC(=O)c2ccc(Br)cc2)c(=O)n(C)c1=O | -8% | -1% | -92% | 14% | 10µM* | 5
C=CCN(C)CC/C=C1\c2ccccc2CSc2ccccc21 | ? | 0% | -7% | 2% | ? | 6
COc1cc(NC(=O)c2cc(C)nc3c2c(C)nn3-c2ccccc2Cl)cc(OC)c1 | -3% | -7% | -44% | 1% | 13µM* | 5
COc1ccc2c(Sc3ccc(Cl)cc3)c(C(=O)N3CCC(C)CC3)[nH]c2c1 | -5% | / | ? | 19% | ? | 2
O=C(CCSc1ccccc1)Nc1nccs1 | 5% | -14% | -13%[57.5 µM] | 8% | 0% | -4
COc1ccc(NC(=O)/C=C/c2ccc(C(C)(C)C)cc2)cc1Cl | / | / | / | / | / | 4
CCOc1cc(C(=O)Nc2cccc(Cl)c2N2CCCC2)cc(OCC)c1OCC | / | / | / | / | / | -3
COc1ccc(/C=C(/C#N)C(=O)Nc2cccc3ncccc23)cc1 | / | / | / | / | / | 34
Cc1c(O)ccc2c(COC(=O)c3nn(C(C)C)c(=O)c4ccccc34)cc(=O)oc12 | / | / | / | / | / | 5
COCCNC(=O)c1cc2sc3ccccc3c2s1 | -15% | 1% | -21% | 4% | -19% | 0
Cc1cc(SCC(=O)c2ccc(O)c(O)c2)n2nc(C)c(-c3ccccc3)c2n1 | ? | 16% | -46% | -4% | 11µM* | -1
